Bioassay records (PubChem BioAssay)
A selection: hits, their analogues and other compounds. The true share with any hit is near 3.4%.
p53ts 32C kill = kills p53ts cells at the permissive temperature; H1299-p53A138V at 32C, ATP luminescence viability, 24 h; Potency, µM (series often up to 46.1 µM), for inactives: at the highest dose activity change, negative = cytotoxicity, hits mostly cytotoxic; 130,000 tested, 0.93% active; AID 924;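 note: 0% = DMSO and -100% = full killing by reference compound; nearly all actives have a fitted effect of over 55% in size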
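Viability by ATPlite luminescence after 24 h compound treatment (up to 46 uM) at the permissive 32C. Cells are H1299 carrying p53 A138V. Scale runs from DMSO basal to 100 uM tamoxifen as full kill; AC50 from Hill fits.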
p53ts 39C tox = cytotoxicity in p53ts cells at nonpermissive temperature | H1299-p53A138V viability at 39C, ATP luminescence, 24 h | Potency, µM (top dose mostly 46.1 µM), for inactives: at the highest dose activity change, negative = cell killing, usual class: cytotoxic | 130,000 tested, 1.5% active | AID 902; note: % is set by controls: 0 for no effect and ±100 for the full control effect; nearly all actives have a fitted effect of over 55% in size
Luciferase inh = inhibitors of firefly luciferase; AID 411; Potency, µM (highest dose often 57.1 µM), inactives show top-dose activity change, negative = inhibition, actives largely listed as inhibitors; purified firefly luciferase, luminescence, 8 min; 72,000 tested, 2.2% active; note: % is set by controls: 0 for no effect and ±100 for the full control effect; nearly all actives have a fitted effect of over 40% in size
Target sequence (P08659 whole entry, looked up): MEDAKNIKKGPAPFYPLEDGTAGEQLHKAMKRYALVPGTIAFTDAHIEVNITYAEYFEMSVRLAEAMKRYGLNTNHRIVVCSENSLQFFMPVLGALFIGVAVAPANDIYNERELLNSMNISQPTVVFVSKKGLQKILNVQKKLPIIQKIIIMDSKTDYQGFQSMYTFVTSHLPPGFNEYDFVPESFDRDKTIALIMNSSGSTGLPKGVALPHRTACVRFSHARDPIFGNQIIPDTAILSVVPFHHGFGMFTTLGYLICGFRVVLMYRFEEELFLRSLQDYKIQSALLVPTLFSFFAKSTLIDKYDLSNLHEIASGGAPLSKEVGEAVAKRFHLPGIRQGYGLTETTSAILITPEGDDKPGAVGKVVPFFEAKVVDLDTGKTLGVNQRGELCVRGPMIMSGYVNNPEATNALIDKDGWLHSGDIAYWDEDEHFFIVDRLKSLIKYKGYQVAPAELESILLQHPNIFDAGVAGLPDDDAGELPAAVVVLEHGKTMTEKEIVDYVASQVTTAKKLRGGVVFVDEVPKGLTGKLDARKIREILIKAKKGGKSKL
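Substrate buffer containing 10 uM ATP (pH 7.2 imidazole, Mg2+, KCl, detergent, BSA) is dispensed, compound pinned in, then luciferase/luciferin detector mix added. After 8 min at ambient temperature, light output is measured.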
Imprint erasure = inducers of genomic imprint erasure in mouse ES cells; mouse ES Peg3-LacZ reporter, beta-gal luminescence, 40 h; Potency, µM (top dose mostly 60.7 µM), without a hit: at the top dose activity change, positive = activation, usual class: activators; 110,000 tested, 0.02% active; AID 1948
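Gelatin-coated wells received 300 freshly trypsinized female ES cells with a Peg3LacZ-Neo reporter on the maternal allele, then incubated 40 hours at 37C. BetaGlo was added for 5 minutes at room temperature before a single luminescence read.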
Tau filament bind = binders of human tau filaments. P10636. recombinant tau filaments, thioflavin S fluorescence, 15 h; filaments grown with octadecylsulfate alongside compound. Potency, µM (highest dose often 57.1 µM), for the others: at the top dose activity change, negative = inhibition. 71,000 tested, 2% active;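 note: % is set by controls: 0 for no effect and ±100 for the full control effect; actives lower thioflavin S fluorescence by blocking filaments or displacing dye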
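Quantitative HTS: thioflavine S signal from ODS-induced tau filaments, excited at 450 nm, emission 510 nm. Conditions: 1 uM tau, 30 uM ODS, 15 h at 37 C, pH 7.4.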
* marks the source's active call; other numbers are inactive results; i = inactive; u = inconclusive; x = no result given; ! = not confirmed by another sample; [ ] = dose if it differs, or a comment. Calls come from the whole dose curve; as a rule, active = well fitted curve in the direction sought with a large enough effect; inconclusive = small, poorly fitted or top-dose-only effect, or another doubt; inactive = no such curve, though single readings can be large; an effect the other way counts as inactive or inconclusive. Potency is the fitted concentration of half-maximal effect.

SMILES	p53ts 32C kill	p53ts 39C tox	Luciferase inh	Imprint erasure	Tau filament bind
CCOC(=O)c1c(C)[nH]c(C)c1S(=O)(=O)N(C)CC(=O)NCc1ccc(C)cc1	5%	-17%	x	-7%[10.9 µM]	x
N#Cc1sc2nc(-c3ccccc3)cc(-c3ccco3)c2c1N	-6%	0%	-10%	-9%	2.5µM*
COc1ccc2oc(C(=O)c3ccccc3)c(NC(=O)CN3CCN(C)CC3)c2c1	-20%	-30%	-1%	-29%	4µM*
O=C(c1ccco1)N1CCC2(CCCN(C(c3ccccc3)c3ccccc3)C2)CC1	-3%	u	0%[11.4 µM]	x	37%
O=C(COc1ccc(F)cc1)Nc1ccc2nc(SCCOc3ccccc3)sc2c1	-5%	9%	x	-10%[10.9 µM]	x
CCn1cnc2cc(NCc3nc4ccccc4n3Cc3ccccc3)ccc21	-27%	-29%	x	x	x
O=C(Nc1cccnc1)Nc1ccc(F)c(Cl)c1	u	-25%	20µM*	-18%	-12%
CC(=O)c1cccc(NC(=O)CN(c2ccc(C)cc2)S(=O)(=O)c2cccc3nonc23)c1	0%	-4%	-3%	-10%	4µM*
COc1cccc(OC(=O)CSc2nnc(-c3ccccc3OC)o2)c1	1%	-3%	x	-12%[10.9 µM]	x
O=C1CS/C(=N\C(=O)N2c3ccccc3Sc3ccccc32)N1	-3%	10%	-3%	-2%	3.2µM*
C=C(C)COc1ccc2c(C)c(CC(=O)OC)c(=O)oc2c1C	-24%	-10%	16µM*	-25%	28%
CCCc1nn2c(=O)cc(COC(=O)c3ccccc3NC(=O)c3cccs3)nc2s1	11%	0%	x	2%[10.9 µM]	x
COC(=O)c1ccc(C(NC(=O)OCc2ccccc2)/C(I)=C/[C@@H](C)C(=O)NCC2CC2)cc1 (some centres not stated)	-3%	-9%	x	-17%	27%
CCCCN(C)C(=O)CSc1c2c(nc3ccc(Cl)cc13)CCCC2	u	u	x	-9%[10.9 µM]	x
Cn1c(NCCO)nc2c1c(=O)n(Cc1ccccc1Cl)c(=O)n2C	8%	2%	x	-3%[10.9 µM]	x
O=S(=O)(Nc1cccc(-c2ccc(N3CCCCC3)nn2)c1)c1ccc(Cl)s1	10µM*	5µM*	x	-16%[10.9 µM]	x
NNC(=O)c1ccc(OCc2nc3ccccc3[nH]2)cc1	-5%[9.22 µM]	-1%[9.22 µM]	-4%[11.4 µM]	-3%[10.9 µM]	-5%[11.4 µM]
COc1ccc(-c2ccc(CNCCCSc3nnnn3C)o2)cc1Cl	-14%	11%	x	-14%[10.9 µM]	x
Nc1c(C(=O)NCc2ccc(Cl)cc2Cl)nnn1Cc1ccc(Br)cc1	-7%	-9%	x	-10%[10.9 µM]	x
COc1ccccc1-c1cc(C(F)(F)F)nc(S(=O)(=O)CCCC(=O)Nc2cc(OC)c(OC)c(OC)c2)n1	6.3µM*	5µM*	x	-39%[10.9 µM]	x
COc1ccc(NC(=O)c2cc(-c3ccc(O)cc3)on2)cc1OC	-4%	4%	-10%	-12%	109%
O=S(=O)(NCCO)c1cccc2cccnc12	6%	3%	1%	2%	-1%
Cc1nn2cc(-c3ccc(OC(C)C)cc3)nc2s1	13µM*	10µM*	x	-63%[10.9 µM]	x
CC(C)CC(=O)Nc1cccc(-c2cn3ccsc3n2)c1	u	u	16µM*	-11%	11%
Cc1ccc(-c2cc(-c3ccc4c(c3)OCO4)c(C#N)c(N)n2)o1	-13%	-23%	-10%	-24%	13µM*
SMILES	p53ts 32C kill	p53ts 39C tox	Luciferase inh	Imprint erasure	Tau filament bind
Cc1ccccc1OCCCCn1c(C2CC(=O)N(c3ccccc3Cl)C2)nc2ccccc21 (configuration not stated)	u	u	x	-11%[10.9 µM]	x
C=C1C(=O)OC2C[C@@]3(C)CCCC(=C)[C@@H]3CC12 (some centres not stated)	24%	25%	x	-24%	x
CCc1ccc(NC(=O)Cn2c(=O)n(-c3ccccc3)c(=O)c3ccc(C(=O)NCc4ccc5c(c4)OCO5)cc32)cc1	-21%	16µM*	x	-8%[10.9 µM]	x
CCN(CC)CCOC(=O)C1(c2ccc([N+](=O)[O-])cc2)CCCC1	-7%	-18%	0%	-9%	13µM*!
CCN(CC)c1nc2ccccc2nc1C(C#N)C(=O)NCCCOC (configuration not stated)	-1%	8%	3%	-10%	7.9µM*
Cc1nc2ccc(NC(=O)Cc3cccs3)cc2s1	16µM*	10µM*	25µM*	-41%	-14%
Cc1ccc(C)c(NC(=O)c2nc(S(=O)(=O)Cc3ccc(F)cc3)ncc2Cl)c1	u	4µM*	x	-34%[10.9 µM]	x
Cc1ccc(-c2nc3ccccc3[nH]2)cc1NC(=O)COc1ccccc1[N+](=O)[O-]	16µM*	7.9µM*	x	-15%[10.9 µM]	x
CN1CCN(CCCN2c3ccccc3Sc3ccc(Cl)cc32)CC1	16µM*!	20µM*	0%[25.5 µM]	-24%	u
COC(=O)c1sccc1NC(=O)COc1ccc(Cl)cc1Cl	x	0%	x	x	x
CC(=O)[C@@H]1[C@H]2[C@@H](C(=O)[C@H]3OC[C@H]2O3)[C@@H]2C=Cc3ccccc3N12	x	x	-14%[11.4 µM]	x	372%
O=C(c1ccccc1)c1cc(-c2ccccc2)on1	x	x	1.6µM*	x	x
c1ccc(-c2nc(-c3ccccn3)no2)cc1	5.6µM*	7.1µM*	x	x	x
C(=N\c1nc2ccccc2[nH]1)/c1cccs1	-7%	-3%	7.9µM*	-18%	7%
Cc1ccc(C(=O)/C=C/Nc2cccc(O)c2)cc1	x	x	2.5µM*	x	x
